Measured potencies and affinities stand elsewhere. Activity calls are given as the source filed them.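 The calls were made as follows: active = cell killing, meaning signal decrease, with fitted half-maximal dose at or below ten times the top valid tested dose; inconclusive = poor fit, or flat curve with 30 to 70% signal loss; inactive = the rest.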
Experiment: HeLa cell cytotoxicity, dose response, cytotoxicity control for MITF activator project, CellTiter-Glo luminescence, cherry-pick samples (AID 540259)
Details: HeLa viability, CellTiter-Glo ATP luminescence, 24 h; series mostly up to 35 µM

Row | SMILES | outcome
1 | Cc1ccc(-c2csc(C(C#N)=C3CCCC3)n2)cc1 | inactive
2 | c1csc(CSc2nc3ccccc3s2)c1 | inactive
3 | Cc1cnc(NC(=O)Nc2ccc(Cl)cc2)s1 | inactive
4 | Cc1cccc(-c2noc(Cc3ccccc3)n2)c1 | inactive
5 | COc1ccc(/C=C2\OC(=O)c3c(OC)cccc32)cc1OC | inactive
6 | CC(C)(C)C(=O)c1sc(Nc2ccccc2)nc1N | inactive
7 | Cn1cc(Br)c(C(=O)Nc2sc3c(c2C(N)=O)CCCC3)n1 | inactive
8 | COc1ccc(/C=C2\SC(=O)N(CCNC(=O)C3CC4C=CC3C4)C2=O)cc1 (configuration not stated) | inactive
9 | COc1ccc(-c2noc(-c3cccc(OC)c3OC)n2)cc1OC | inactive
10 | Nc1nc(CSc2ccccn2)nc(Nc2ccccc2)n1 | inactive
11 | Cc1cc(C)c(NN=c2c(=O)c3ccccc3c2=O)c(C)c1 | inactive
12 | O=C(N/N=C/c1ccccn1)c1c[nH]c2ccccc12 | inactive
13 | Brc1ccccc1-n1nnc(-c2nccs2)n1 | inactive
14 | Cc1nc2ccccn2c1C(=O)N/N=C/c1ccc2c(c1)OCO2 | inactive
15 | Cc1nn(-c2ccc(N3CCCCC3)nn2)c(C)c1CCC(=O)Nc1cccc(F)c1 | inactive
16 | CC(=O)c1cccc(OCc2cc(C(=O)N(C)Cc3cnccn3)no2)c1 | inactive
17 | Cc1nn(-c2ccccn2)c2c1-c1nc(N)ncc1CC2 | inactive
18 | CC(C)(C)C(=O)OCc1nc(-c2ccc(F)cc2)cs1 | inactive
19 | Cc1ccc(NC(=O)Nc2ccc3c(c2)OCO3)c(OC(F)F)c1 | inactive

Row | SMILES | outcome
20 | COc1ccc(/C=N/Nc2snc(SC)c2C#N)cc1OC | inactive
21 | CC(C)(C)n1ncc2c(=O)n(CC(=O)c3ccccc3)cnc21 | inactive
22 | CCCC(=O)N1c2ccc(-c3csc(N)n3)cc2CC1C (configuration not stated) | inactive
23 | COc1ccc(NC(=O)Nc2ccc(Br)cn2)cc1 | inactive
24 | c1ccc(CSCc2nc3ccccc3[nH]2)cc1 | inactive
25 | Cc1cc(NC(=O)Nc2ccc3c(ccn3C)c2)sn1 | inactive
26 | O=C(N=C1N=C2C=CC=CN2Cc2ccccc21)c1ccc(S(=O)(=O)N2CCCC2)cc1 | inactive
27 | O=c1c(-c2ccc(O)cc2)coc2cc(O)cc(O)c12 | inactive
28 | O=C1OC(c2ccccc2)=C/C1=C/N1CCCCC1 | inactive
29 | CC(C)c1ccc(NC(=O)Cn2ncc3ccccc32)cc1 | inactive
30 | Cc1ccc(CNc2ccc3c(c2)ncn3C(C)C)cc1 | inactive
31 | COc1ccc(Br)c(C(=O)Nc2nc3ccccc3[nH]2)c1 | inactive
32 | CC(C)(C)c1ccc(C(=O)Nc2ccc(F)cc2)s1 | inactive
33 | Cc1ccc(N(O)C(=O)NCCCCNC(=O)N(O)c2ccc(C)cc2)cc1 | inactive
34 | COCc1ccc(-c2c(-c3ccc(OC)cc3)oc(=O)c3cc(OC)c(OC)cc23)cc1 | inactive
35 | CCCCSc1nsc(NC(C)=O)n1 | inactive
36 | Cc1ccc(/C=N/Nc2ccc(Cl)nn2)cc1 | inactive
37 | N#C/C(C(=O)N1CCCCC1)=C1\Nc2ccccc2S1 | inactive

Source: PubChem BioAssay AID540259 (Broad Institute, 2011)
